# Reference: PubChem BioAssay (NCATS)
# Results filed as inconclusive are left out. A call without a number means that no potency is given here. Active and inactive are the calls of the source. Unless noted, calls come from the whole dose curve; as a rule, active = well fitted inhibition curve with a large enough effect; inconclusive = small, poorly fitted or top-dose-only effect; inactive = flat fitted curve, though single readings scatter.
# System: not listed separately
# Experiment: Cytotoxicity counterscreen for inhibitors of SARS-CoV-2 cell entry (AID 1645845; calls by dose curve; note: nearly all actives have a fitted effect of over 50% in size)
# Conditions: cell viability (SARS-CoV-2 entry assay cells); series mostly up to 57.1 µM
# In short: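 Counterscreen run in the same HEK293-ACE2 line as the pseudotyped-particle entry assay, without particles. Viability after 48 h at 37 C was read as ATP luminescence, scaled between cell-containing and cell-free wells.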
row,SMILES,Potency
1,CC(C)C[C@H]1C(=O)N2CCC[C@H]2[C@]2(O)O[C@](NC(=O)[C@@H]3C[C@@H]4c5cccc6[nH]cc(c56)C[C@H]4N(C)C3)(C(C)C)C(=O)N12,inactive
2,Cc1nnc2n1-c1sc(Br)cc1C(c1ccccc1Cl)=NC2,inactive
3,CC(C)=CCN1CC[C@]2(C)c3cc(O)ccc3C[C@H]1[C@H]2C,inactive

# Target: Glutathione peroxidase 1 (Homo sapiens) (UniProt P07203)
# Sequence (P07203 whole entry, looked up): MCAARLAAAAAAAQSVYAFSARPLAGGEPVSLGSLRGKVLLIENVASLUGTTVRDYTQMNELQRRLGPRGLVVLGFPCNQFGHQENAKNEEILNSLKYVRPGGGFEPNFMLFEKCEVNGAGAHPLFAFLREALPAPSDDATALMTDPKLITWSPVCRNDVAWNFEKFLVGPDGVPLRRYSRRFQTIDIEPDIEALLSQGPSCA
# Experiment: Primary qHTS Assay for Inhibitors of Recombinant Selenoprotein Glutathione Peroxidase 1 (GPX1) (AID 1845191); note: nearly all actives have a fitted effect of over 65% in size
# Conditions: recombinant GPX1, GR-coupled NADPH fluorescence, 15 min; series mostly up to 48.8 µM
# In short: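 GR-coupled readout: NADPH consumption tracked by fluorescence, ex 340/em 450 nm, at t=0 and after 15 min at RT. Final mix 10 nM GPX1, 1 mM GSH, 0.5 mM CHP, 0.5 mM NADPH, 100 nM GR, 0.01% BSA, following 30 min enzyme–compound preincubation.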
row,SMILES,Potency
1,CC1=CC(=O)[C@@H](O)[C@]2(C)C3[C@@H](O)[C@@H]4OC(=O)[C@@H]([C@H]4C)[C@]3(C)C(=O)[C@H](O)[C@@H]12 (some centres undefined),inactive
2,CC(C)C[C@H]1C(=O)N2CCC[C@H]2[C@]2(O)O[C@](NC(=O)[C@@H]3C[C@@H]4c5cccc6[nH]cc(c56)C[C@H]4N(C)C3)(C(C)C)C(=O)N12,inactive
3,Cc1nnc2n1-c1sc(Br)cc1C(c1ccccc1Cl)=NC2,inactive
4,CC(C)=CCN1CC[C@]2(C)c3cc(O)ccc3C[C@H]1[C@H]2C,inactive

# Target: Phospholipid hydroperoxide glutathione peroxidase GPX4 (Homo sapiens) (UniProt P36969)
# Sequence (P36969 whole entry, looked up): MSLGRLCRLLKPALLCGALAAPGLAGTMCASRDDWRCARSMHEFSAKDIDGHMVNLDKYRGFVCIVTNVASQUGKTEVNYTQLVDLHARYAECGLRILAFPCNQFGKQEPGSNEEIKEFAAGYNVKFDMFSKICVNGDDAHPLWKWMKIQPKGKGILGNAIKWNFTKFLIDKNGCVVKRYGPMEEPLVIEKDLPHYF
# Experiment: Primary qHTS Assay for Inhibitors of Recombinant Selenoprotein Glutathione Peroxidase 4 (GPX4) (AID 1845192); note: nearly all actives have a fitted effect of over 65% in size
# Conditions: recombinant GPX4, GR-coupled NADPH fluorescence, 15 min; series mostly up to 50 µM
# In short: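 Steps: GPX4 plus compound, 30 min RT; add GR/GSH/NADPH master mix; start with cumene hydroperoxide; read 340/450 nm fluorescence at 0 and 15 min. Finals were 200 nM GPX4, 1 mM GSH, 0.5 mM CHP, 0.5 mM NADPH, 100 nM GR.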
row,SMILES,Potency
1,CC1=CC(=O)[C@@H](O)[C@]2(C)C3[C@@H](O)[C@@H]4OC(=O)[C@@H]([C@H]4C)[C@]3(C)C(=O)[C@H](O)[C@@H]12 (some centres undefined),inactive
2,Cc1nnc2n1-c1sc(Br)cc1C(c1ccccc1Cl)=NC2,inactive
3,CC(C)=CCN1CC[C@]2(C)c3cc(O)ccc3C[C@H]1[C@H]2C,inactive

# System: KB-3-1
# Experiment: Cytotoxic Profiling of Annotated Libraries Using Quantitative High-Throughput Screening (AID 1296008); note: nearly all actives have a fitted effect of over 60% in size
# Conditions: Five cell lines viability, CellTiter-Glo ATP luminescence, 48-72 h; max response: active compounds read low
# In short: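 Cells exposed to compounds for 48 or 72 hr at 37 degrees Celsius. Viability read as ATP-coupled luminescence with CellTiter-Glo after 10 min at room temperature.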
row,SMILES,max response
1,CCC(=O)O[C@](Cc1ccccc1)(c1ccccc1)[C@H](C)CN(C)C,0.566% (inactive)
2,CC(C)C[C@H]1C(=O)N2CCC[C@H]2[C@]2(O)O[C@](NC(=O)[C@@H]3C[C@@H]4c5cccc6[nH]cc(c56)C[C@H]4N(C)C3)(C(C)C)C(=O)N12,-14.2% (inactive)
3,C[C@H]1[C@H]2Cc3ccc(O)cc3[C@]1(C)CCN2CCc1ccccc1,-3.9% (inactive)
4,Cc1nnc2n1-c1sc(Br)cc1C(c1ccccc1Cl)=NC2,-25.2% (inactive)
5,CN1CCN=C(c2ccccc2)c2cc(Cl)ccc21,8.16% (inactive)
6,O.O.O.O=C([O-])C(O)C(O)C(=O)[O-].O=C([O-])C(O)C(O)C(=O)[O-].[K+].[K+].[Sb].[Sb] (centres undefined),-33.9% (inactive)
7,CCc1cc(OC)c(C[C@@H](C)N)cc1OC,-13.5% (inactive)
8,CC(C)=CCN1CC[C@]2(C)c3cc(O)ccc3C[C@H]1[C@H]2C,-17.1% (inactive)

# System: CRL-7250
# Experiment: qHTS assay to identify novel small-molecules to repurpose for Merkel cell carcinoma treatment (AID 1296009); note: nearly all actives have a fitted effect of over 60% in size
# Conditions: MCC and control cell lines, CellTiter-Glo viability, 72 h; series mostly up to 92 µM
# In short: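 CellTiter-Glo luminescence after 72 hr compound exposure at 37 degree celsius gave cell viability. Libraries NPC and MIPE were run as 8- and 11-point dose responses; RLUs normalized to DMSO (negative) and no-cell (cytotoxicity) controls.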
SMILES,Potency,outcome
CC(C)CC(=O)OC[C@@]1(O)C[C@@]23CC[C@H]4[C@@](C)(CCC[C@@]4(C)C(=O)O)[C@@H]2CC[C@@H]1C3,inactive,–
CCC(=O)N[C@@H]1Cc2ccccc2[C@H](c2ccccc2)C1,inactive,–
COc1cc(OC)cc(-c2ccc3c(-c4ccc(F)cc4)[nH]nc3n2)c1,inactive,–
CCCC(N[C@@H](C)C(=O)N1[C@H](C(=O)O)C[C@@H]2CCCC[C@@H]21)C(=O)OCC (some centres undefined),inactive,–
C[C@H]1O[C@@H](O[C@H]2CC[C@@]3(C)C(CC[C@]4(C)C3CC=C3C5CC(C)(C)CC[C@]5(C(=O)O)CC[C@]34C(=O)O)C2(C)C)[C@H](O)[C@@H](O)[C@@H]1O (some centres undefined),inactive,–
CCOC(=O)c1cc(C#N)c(N2CCC(C(=O)NS(=O)(=O)Cc3ccccc3)CC2)nc1C,inactive,–
CC(C)(C)C1CCN(C(=O)n2ncc(C(O)(c3ccccc3)c3ccccc3)n2)CC1,inactive,–
CC(C)=CCC(O)/C(C)=C/CO[C@@H]1O[C@H](CO)[C@@H](O)[C@H](O)[C@H]1O (some centres undefined),inactive,–
OCC1OC(Oc2cc(O)cc(/C=C/c3ccc(OC4OC(CO)C(O)C(O)C4O)cc3O)c2)C(O)C(O)C1O (centres undefined),inactive,–
NCCCC[C@H](NC(=O)[C@@H]1Cc2ccccc2CN1C(=O)CCC(=O)c1ccccc1)C(=O)NCC(c1ccccc1)c1ccccc1,inactive,–
C[C@H]1[C@H](C)CC[C@]2(C(=O)O)CC[C@]3(C)C(=CCC4[C@@]5(C)C[C@@H](O)[C@H](O)C(C)(C)C5CC[C@]43C)[C@H]12 (some centres undefined),inactive,–
C/C=C1\[C@H](O[C@@H]2O[C@H](CO)[C@@H](O)[C@H](O)[C@H]2O)OC=C(C(=O)OC)[C@H]1CC(=O)OC,inactive,–
C[C@@H]1C[C@@H](O)[C@@]2(CO)C(CO)=CCC[C@@H]2[C@@]12C[C@@H](c1ccoc1)OC2=O,inactive,–
O=C(O)C[C@H]1CCC(=O)[C@@H]1C/C=C\CCO,inactive,–
CCOC(=O)c1ccc(NC2CCCCC2)c(N)c1,inactive,–
Cn1nc(C(C)(C)C)cc1C(=O)NC(Cc1cccc(Cl)c1)C(=O)NCC#N (centres undefined),inactive,–

SMILES,Potency,outcome
C=C1C(=O)OC2/C=C(\C)CC/C=C(\C(=O)O)CC/C=C(\C)CCC12 (centres undefined),inactive,–
CC12CCC(=O)C=C1C(O)CC1C2C(O)CC2(C)C1CC[C@]2(O)C(=O)CO (some centres undefined),–,inactive [at 9.27 µM]
CC(C)(O)C1CCC2(C)C3C(O)C4C(C13)C42CO (centres undefined),inactive,–
COc1ccccc1-c1ccc(-c2cn(C(=O)N3CCCCC3Cc3ccccc3)nn2)cc1 (centres undefined),inactive,–
COc1cc(C(CO)C(OC2OC(CO)C(O)C(O)C2O)c2ccc(O)c(OC)c2)ccc1O (centres undefined),inactive,–
CC(=O)O[C@@H]1[C@H]2[C@@H](OC(=O)c3ccccc3)[C@@H](C)C[C@]2(O)[C@H](OC(C)=O)[C@@]2(C)[C@@H]3CC(C)(C)C(=O)[C@]3(OC(C)=O)C[C@@]12C,inactive,–
O=C1C(Cl)=C(N2CCOCC2)C(=O)N1c1ccc(Cl)c(Cl)c1,inactive,–
CN1CCc2cc(Cl)c(O)cc2[C@@H](c2cccc3c2OCC3)C1,inactive,–
O=C(OC[C@@]1(O)CO[C@@H](O[C@H]2[C@H](Oc3ccc(O)cc3)O[C@H](CO)[C@@H](O)[C@@H]2O)[C@@H]1O)c1ccc(O)cc1,inactive,–
CC(C)C1CCC(C(=O)N[C@@H](Cc2ccccc2)C(=O)O)CC1 (some centres undefined),inactive,–
N#Cc1c[nH]c2c(C(=O)N3CCN(CCc4ccc(F)cc4)CC3)cccc12,inactive,–
CC1[C@@H](O)[C@@H](O)C2[C@]3(C)C(C[C@H]4OC(=O)[C@H](O)[C@]1(O)[C@@]24C)C(C)(O)C[C@H](O)[C@H]3O (some centres undefined),inactive,–
CCCCC(=O)N1c2ccccc2NC2=C(C(=O)CCC2)C1c1ccccc1Cl (centres undefined),inactive,–
O[C@@](Cc1ncc(CC2(C(F)(F)F)CC2)[nH]1)(c1ccc(-n2cccn2)cc1)C(F)(F)F,inactive,–
Nc1nc2c(cnn2CCCc2ccc(O)cc2)c2nc(-c3ccco3)nn12,inactive,–
